The source made the active and inactive calls.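 Rule for the calls: active = thallium flux through the channel raised or lowered by more than 3 SD from vehicle-only wells, actives on both sides; inactive = the rest.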
Tests used:
Assay in all cases: BK channel mutant inhibitors and activators – cell-based, U2OS BacMam, thallium flux, beta subunits, selectivity assay, profiling panel (AID 1259406);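 note: initial slope of Thallos dye fluorescence rise after thallium is added; log ratio against the mean of 0.3% DMSO vehicle wells on the same plate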
F380Y = conditions: U2OS BacMam BK variants, at 30 µM
F380Y/beta1 = conditions: U2OS BacMam BK variants, at 30 µM
F380Y/beta2Delta = conditions: U2OS BacMam BK variants, at 30 µM
F380Y/beta4 = conditions: U2OS BacMam BK variants, at 30 µM
[1] = biological target: Calcium-activated potassium channel subunit alpha-1 (Homo sapiens) + Leucine-rich repeat-containing protein 26 (Homo sapiens) (UniProt Q12791+Q2I0M4); conditions: U2OS BacMam BK variants, F380Y/Slo1WT/gamma1, at 30 µM
R275C = conditions: U2OS BacMam BK variants, at 30 µM
R275C/beta1 = conditions: U2OS BacMam BK variants, at 30 µM
R275C/beta2Delta = conditions: U2OS BacMam BK variants, at 30 µM
R275C/beta4 = conditions: U2OS BacMam BK variants, at 30 µM
R275C/Slo1WT/beta2 = conditions: U2OS BacMam BK variants, at 30 µM

Measured: log fold change Tl+ flux

Chain of Calcium-activated potassium channel subunit alpha-1 (Homo sapiens) + Leucine-rich repeat-containing protein 26 (Homo sapiens) (Q2I0M4 whole entry, looked up, one chain of several): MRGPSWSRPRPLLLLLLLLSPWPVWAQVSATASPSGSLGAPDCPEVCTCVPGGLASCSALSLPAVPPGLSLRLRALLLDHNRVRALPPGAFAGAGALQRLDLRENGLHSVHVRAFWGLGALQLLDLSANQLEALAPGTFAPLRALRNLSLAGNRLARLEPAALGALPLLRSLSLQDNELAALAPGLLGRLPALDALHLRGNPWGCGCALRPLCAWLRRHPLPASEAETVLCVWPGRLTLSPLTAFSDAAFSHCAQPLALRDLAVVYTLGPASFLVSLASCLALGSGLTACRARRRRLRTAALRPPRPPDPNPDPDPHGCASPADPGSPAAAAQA

CN(NC(=O)c1ccc(Cl)s1)c1cnn(-c2cc(Cl)cc(Cl)c2)c(=O)c1Cl
inactive: F380Y 0.0366 | F380Y/beta1 -0.0161 | F380Y/beta2Delta 0.019 | F380Y/beta4 0.00909 | [1] -0.0561 | R275C -0.0148 | R275C/beta1 0.00182 | R275C/beta2Delta 0.046 | R275C/beta4 -0.0313 | R275C/Slo1WT/beta2 -0.00119

N#Cc1cccc(CSc2ncnc(N)n2)c1
inactive: F380Y 0.00879 | F380Y/beta1 0.0215 | F380Y/beta2Delta 0.00942 | F380Y/beta4 -0.00378 | [1] 0.019 | R275C 0.0199 | R275C/beta1 -0.0244 | R275C/beta2Delta 0.0122 | R275C/beta4 0.019 | R275C/Slo1WT/beta2 0.00642

CC1(C)CC(=O)N(c2cc(Cl)cc(Cl)c2)C(=O)C1
inactive: F380Y 0.0251 | F380Y/beta1 0.0345 | F380Y/beta2Delta 0.0195 | F380Y/beta4 -0.021 | [1] -0.00455 | R275C -0.0193 | R275C/beta1 0.025 | R275C/beta2Delta 0.032 | R275C/beta4 -0.0103 | R275C/Slo1WT/beta2 -0.0488

O=C(c1ccccc1)c1c(Cl)cc(C(F)(F)F)cc1Cl
inactive: F380Y -0.0258 | F380Y/beta1 0.0352 | F380Y/beta2Delta 0.0614 | F380Y/beta4 0.0559 | [1] 0.0324 | R275C 0.00162 | R275C/beta1 0.0087 | R275C/beta2Delta 0.0434 | R275C/beta4 0.000317 | R275C/Slo1WT/beta2 0.0159

CSc1n[nH]c(N)c1S(=O)(=O)C(C)C
inactive: F380Y 0.0369 | F380Y/beta1 0.0175 | F380Y/beta2Delta 0.0116 | F380Y/beta4 -0.00921 | [1] 0.0306 | R275C -0.018 | R275C/beta1 0.0133 | R275C/beta2Delta -0.00282 | R275C/beta4 0.0217 | R275C/Slo1WT/beta2 0.0141

Cc1ccc(NC(=S)NCCO)cc1
inactive: F380Y 0.021 | F380Y/beta1 0.0481 | F380Y/beta2Delta 0.0272 | F380Y/beta4 -0.0116 | [1] -0.000511 | R275C 0.0409 | R275C/beta1 -0.0306 | R275C/beta2Delta -0.0145 | R275C/beta4 0.0201 | R275C/Slo1WT/beta2 0.0248

C#Cc1cccc(NS(=O)(=O)c2ccc(Cl)c(Cl)c2)c1
inactive: R275C -0.0107 | R275C/Slo1WT/beta2 -0.0633
active: F380Y 0.107 | F380Y/beta1 0.533 | F380Y/beta2Delta 0.116 | F380Y/beta4 0.222 | [1] 0.182 | R275C/beta1 0.291 | R275C/beta2Delta 0.158 | R275C/beta4 0.196

COC(=O)c1cc(S(=O)(=O)N(Cc2ccc(OC)cc2)Cc2cccn2C)oc1C
active: F380Y -0.118 | F380Y/beta1 -0.0838 | F380Y/beta4 -0.483 | [1] -0.414 | R275C -0.56 | R275C/beta1 -0.496 | R275C/beta2Delta -0.122 | R275C/beta4 -0.289 | R275C/Slo1WT/beta2 -0.135
inactive: F380Y/beta2Delta -0.0509

O=C1C(=Cc2cc(-c3ccccc3)c(C(F)(F)F)s2)CSc2ccc(Cl)cc21
inactive: F380Y 0.00549 | F380Y/beta1 0.0168 | F380Y/beta2Delta 0.0287 | F380Y/beta4 -0.022 | [1] -0.0261 | R275C -0.00201 | R275C/beta1 -0.0099 | R275C/beta2Delta -0.0048 | R275C/beta4 0.0191 | R275C/Slo1WT/beta2 0.0572

Clc1cc(Cl)cc(Nc2ncnc(-n3cccc3)n2)c1
inactive: F380Y 0.0686 | F380Y/beta1 0.0545 | F380Y/beta2Delta 0.0354 | F380Y/beta4 0.0368 | [1] 0.0181 | R275C 0.00673 | R275C/beta1 0.00955 | R275C/beta2Delta 0.0395 | R275C/beta4 -0.0107 | R275C/Slo1WT/beta2 -0.0692

CC(=O)Nc1ccc(OCC(=O)N2CCN(c3ncc(C(F)(F)F)cc3Cl)CC2)cc1
inactive: F380Y 0.046 | F380Y/beta1 0.0214 | F380Y/beta2Delta 0.00987 | [1] 0.039 | R275C 0.0368 | R275C/beta1 0.00256 | R275C/beta2Delta 0.0353 | R275C/beta4 0.0246 | R275C/Slo1WT/beta2 0.0473
active: F380Y/beta4 0.125

COCCCNC1=C(C#N)C(=O)NC(c2cccs2)S1 (stereo not given)
inactive: F380Y 0.041 | F380Y/beta1 0.00355 | F380Y/beta2Delta 0.0315 | F380Y/beta4 -0.00136 | [1] 0.0147 | R275C -0.0102 | R275C/beta1 0.0346 | R275C/beta2Delta 0.0144 | R275C/beta4 -0.0186 | R275C/Slo1WT/beta2 -0.0245

CCOC(=O)CCSC1=NC(c2cccs2)C(C(=O)OCC)=C(C)N1 (stereo not given)
inactive: F380Y -0.00248 | F380Y/beta1 -0.0154 | F380Y/beta2Delta -0.0693 | F380Y/beta4 -0.0516 | [1] -0.0633 | R275C -0.0523 | R275C/beta1 -0.0288 | R275C/beta2Delta -0.0824 | R275C/beta4 -0.0154 | R275C/Slo1WT/beta2 -0.0325

Reference: PubChem BioAssay
